Measurements published in PubChem BioAssay (NCI).
Compounds without any hit were thinned out: in the full panel of roughly 79,000, 15% have a hit. Unmarked numbers belong to inactive results. Active and inactive are the calls of the source. No stated cut-off is given here; in the data, active means growth inhibition above about 70%; inactive means the rest.

Legend:
[1] = NCI Yeast Anticancer Drug Screen. Data for the rad50 strain (AID 155);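 further: 0% = growth of vehicle-only cultures of the same strain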; settings: S. cerevisiae rad50 strain growth inhibition; at 50.0 µM; stronger effect = higher value
In short: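 Readout: growth inhibition relative to vehicle-treated cultures. Compound exposure was carried out in a genetically defined yeast strain deficient in DNA damage repair.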

[2] = NCI Yeast Anticancer Drug Screen. Data for the mec2-1 strain (AID 157); settings: S. cerevisiae mec2-1 strain, at 50.0 µM, stronger effect = higher value
In short: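 Strain: mec2-1 (DNA repair/cell cycle alteration). Compound exposure, then growth measured; inhibition expressed relative to vehicle.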

[3] = NCI Yeast Anticancer Drug Screen. Data for the sgs1 mgt1 strain (AID 161);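 further: 0% = growth of cultures given vehicle only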; settings: S. cerevisiae sgs1 mgt1 strain, at 50.0 µM, stronger effect = higher value
In short: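 Mutant yeast exposed to compound; growth scored against vehicle-only wells.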

[4] = NCI Yeast Anticancer Drug Screen. Data for the cln2 rad14 strain (AID 165);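 further: 0% = growth equal to vehicle treated cultures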; settings: S. cerevisiae cln2 rad14 strain, at 50.0 µM, stronger effect = higher value
In short: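 Compounds are applied to the cln2 rad14 yeast strain, and growth is then compared with that of vehicle-treated cultures to give inhibition.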

[5] = NCI Yeast Anticancer Drug Screen. Data for the bub3 strain (AID 167); settings: S. cerevisiae bub3 mutant strain, at 50.0 µM, stronger effect = higher value
In short: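 Readout: yeast growth inhibition, expressed relative to vehicle-only wells. The test organism is a mutant strain from a panel with lesions in DNA repair or checkpoint genes.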

[6] = NCI Yeast Anticancer Drug Screen. Data for the mlh1 rad18 strain (AID 175); settings: S. cerevisiae mlh1 rad18 strain growth inhibition; at 50.0 µM; stronger effect = higher value
In short: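 Read-out is yeast growth inhibition, calculated against vehicle-only controls. The compound was applied to a strain engineered with DNA damage repair alterations.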

Compound	growth inhibition [1]	growth inhibition [2]	growth inhibition [3]	growth inhibition [4]	growth inhibition [5]	growth inhibition [6]
O=C1Nc2ncnc(Cl)c2Cc2ccccc21	-2.6%	-6.9%	-0.75%	-12.9%	-6.15%	-12.1%
CCCCCCCCCSCCS	-14.1%	7.4%	2%	-16.2%	-19.4%	-22.2%
CC(C)c1nnc(NC(=O)CSC(=S)N2CCOCC2)s1	-23.9%	-18.1%	-5.95%	-51.9%	-16.6%	-2.25%
CC1=[N+]([O-])c2ccccc2C(=O)C1=O	35.3%	12.3%	35.3%	33.6%	41.1%	27.1%
N#C/C(=C\c1ccccc1)c1cccc(Cl)c1	-32.2%	-5.8%	-13.3%	-97.1%	13.8%	-12.7%
CCCC(CCc1ccccc1)C(=O)NC(N)=O (stereo unspecified)	4.5%	-5.6%	1.45%	2.55%	42.7%	1.4%
COc1cc(Cc2nccc3cc(OC)c(OC)cc23)c(N=NN(C)C)cc1OC	-14.2%	-7.6%	-4.9%	5.45%	-10.4%	8.35%
Cc1cccc(Cl)c1O	29.8%	-7.1%	23.6%	-23.8%	-7.75%	18.2%
O=C(Nc1ccc([N+](=O)[O-])cc1)c1cc(N2CCOCC2)ccn1	38%	16.6%	21.6%	15.6%	2.15%	25.6%
CC/C=C(\C)C(C#N)(CCC)C(=O)OCC (stereo unspecified)	-1.8%	-34.1%	-20.9%	-0.75%	-25.6%	-31.7%
O=[N+]([O-])c1ccc(Nc2ccccc2)c2nonc12	-22.2%	4.45%	-0.1%	26.4%	13.8%	29.4%
CC(C)/C=C\C(=O)CC(C)C	-3.65%	28.8%	9.35%	5.9%	17.4%	18.6%
Cc1ccc(C(=O)O)c(C(=O)O)c1	-11.2%	-18.9%	-18.4%	-4.25%	-17.1%	1.75%
OC(Cc1ccccn1)c1ccccc1 (stereo unspecified)	33.4%	13.1%	21.4%	22.6%	9.35%	32.1%
COc1cccc(C2OC(N)=C(O)C2=O)c1 (stereo unspecified)	-10.8%	1.9%	3.6%	-11.2%	2.45%	22.2%
O=C(Nc1ccc2[nH]c3c(-c4ccccc4)nccc3c2c1)c1ccccc1[N+](=O)[O-]	15.8%	-21.2%	-5.3%	6.65%	-2.75%	5.35%
CCOC(=O)c1[nH]c(COC(C)=O)c2c1CCCCCCCCCC2	-6.1%	-9.75%	6.05%	41.2%	5%	-12.3%
c1ccc(-c2cc(-c3ccccc3)c3ccc4c(-c5ccccc5)cc(-c5ccccc5)c5ccc2c3c54)cc1	-43%	-17.4%	-14.3%	11.6%	-18.9%	-26.2%
O=C(NC(Cc1cccnc1)C(=O)O)c1ccccc1 (stereo unspecified)	2.85%	11.4%	8.55%	-16.4%	12.9%	7.65%
CCCCCCCCCCCCCCCCSc1ccncc1NN=O	36.2%	-2%	17.1%	-10.5%	-3.8%	2.3%
CCC(C)c1cnc(CC(C)C)c(=O)[nH]1 (stereo unspecified)	8.9%	-44.2%	17.2%	4.85%	-9.6%	0.85%

Compound	growth inhibition [1]	growth inhibition [2]	growth inhibition [3]	growth inhibition [4]	growth inhibition [5]	growth inhibition [6]
O=[N+]([O-])C(C(Cl)=C(Cl)Cl)=C(n1nnc2ccccc21)n1nnc2ccccc21	40.6%	34.9%	25.3%	27.1%	19%	21.1%
O=C(O)C1=C(C(=O)O)C2CCC1C2	-25.1%	-33.5%	-23.2%	2.65%	-11.8%	-14.4%
Cc1ccc(S(=O)(=O)c2ccccc2C)s1	-9%	-32.5%	-16.4%	11.5%	-14.6%	-12.1%
CN(C)C=Nc1ccc(F)cc1	-16.1%	-5.6%	-11.4%	-20.1%	-1.8%	-2.1%
CCCCCCC(O)Cc1ccccc1 (stereo unspecified)	5.95%	5.1%	-5.5%	-12.3%	-24.9%	1.2%
Cc1ccc(S(=O)(=O)/C(C#N)=C\N2CC(=O)NC2=S)cc1	-20.1%	-21.1%	-23.2%	-10.3%	-13.9%	-25.6%
CC(O)(c1ccccc1)C1CC1c1ccccc1 (stereo unspecified)	29.9%	-3.5%	20.8%	-17.2%	-12.5%	6.3%
CN(C(=N)N)c1ccc(C(=O)Oc2ccc([N+](=O)[O-])cc2)cc1	14.8%	12.8%	29.6%	1.35%	15.1%	17.1%
CC(=O)N(C)C1=C(Sc2ccc([N+](=O)[O-])cc2)C(=O)c2ccccc2C1=O	97% (active)	99.5% (active)	97.5% (active)	99% (active)	99.1% (active)	98.9% (active)
COc1ccccc1/C=C1/C(=O)ON=C1C	0.05%	-21.1%	-11.9%	9.6%	-17.1%	-18.5%
O=C(C[n+]1ccccc1)N/N=C(/CCC(=O)N(Cc1ccccc1)Cc1ccccc1)CC(=O)c1ccccc1	-21.1%	-21.8%	-38%	0.85%	-26.6%	-21.8%
O=c1/c(=C\c2ccccc2Cl)sc2n1CCN=2	22.2%	5.8%	4.9%	15.4%	11.3%	24.9%
C/C(N=NC(=S)N(C)C)=C1\C=CC=CN1O	-0.25%	11.8%	8.1%	55.6%	23.1%	38.9%
O=C(CNC(=O)C(CSC(c1ccccc1)(c1ccccc1)c1ccccc1)NC(=O)OCc1ccccc1)OCc1ccccc1[N+](=O)[O-] (stereo unspecified)	4.9%	8.85%	-4.15%	-7.95%	-7.05%	20.1%
COc1cc(C(=O)C/C(CCC(=O)Nc2ccccc2[N+](=O)[O-])=N\NC(=O)C(N)=O)ccc1O	-20.5%	9.8%	-47.4%	5.9%	-16.2%	-24.4%
Cc1ccc(NC(=O)CCCC(=O)CC(=O)c2ccc(Br)cc2)cc1	-0.4%	-14.9%	-40.4%	-26.2%	-12.2%	-24.6%
Cc1nc(=S)[nH][nH]1	-0.75%	16.9%	6.15%	3.5%	8.15%	1%
CC(N)c1ccc2ccccc2c1O (stereo unspecified)	-3.95%	-7.05%	8.8%	-11.2%	-6%	8.05%
c1ccc(-c2nc3ccccc3nc2SCc2cccnc2)cc1	14.4%	-18.1%	-19.7%	-18.2%	-30.8%	-9.8%
CC(=O)OC1CCC2(C)C(=CCC3C2CCC2(C)C(C(C)C(=O)O)CCC32)C1 (stereo unspecified)	15.7%	-32.8%	-21.4%	-10.2%	-31.1%	13%
